Assay [1] can be described thus: Wnt pathway potentiators raising nuclear beta-catenin – imaging, WNT3A-conditioned medium, mouse C2C12, NPC library, primary screen (AID 1117326; in the data active means nuclear beta-catenin stimulation mostly above about 4.2%, no sharp cut-off; inactive means mostly below about 10%). Conditions: stronger effect = higher value.
The nature of assay [2]: glutamate transport activators, MN-1 cells, MN-1 cell line (AID 1612).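 Further: tested at 1 µM final; 0% = mean of DMSO vehicle wells on each plate; positive means more glutamate uptake than control and negative means less.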 Conditions: MN-1 motor neuron cells, stronger effect = higher value.
A short description of assay [3]: GFP-Q80 aggregate reduction, neuronal-like cells, cell-based, NGF-treated PC12, GFPQ80 (AID 1614).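 Further: lower means fewer inclusions and 0 means no inclusions at all.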 Conditions: PC12 NGF-treated GFP-polyQ80 inclusion reduction.
A short description of assay [4]: 75Q-TubH aggregate inhibition, S. cerevisiae, yeast (AID 1616). Conditions: S. cerevisiae 75Q-TubH polyglutamine aggregation suppression; stronger effect = higher value.
Assay [5] in a line: compounds altering circadian rhythm period length – cell-based, LOPAC library, luminescence reporter (AID 2774; call rule not given here;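 further: values are relative to mean of DMSO wells on each plate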). Conditions: circadian reporter cells, at 7 µM, actives lie on both sides.
The nature of assay [6]: compounds altering viability of human ES cells (AID 493140; call rule not given here;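 further: cells exposed to compounds for four days before counting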). To be noted: human embryonic stem cell survival screen; stronger effect = higher value.
Assay [7] is described as follows: P. berghei load reduction in hepatocytes – cell-based, HepG2, luciferase luminescence, HepG2 viability, primary screen (AID 624349).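 Further: 100% = mean of DMSO negative control wells on the same plate.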 To be noted: P. berghei liver stage in HepG2, luciferase luminescence, concentration not given here; parasite load remaining: stronger effect = lower value; viability: measured here: HepG2 viability without parasites.
For assay [8], the system named is Hepatitis C virus NS3 helicase. The experiment in a line: blockers of NS3h binding to ssDNA – biochemical, fluorescence polarization, LOPAC1280 library, primary screen (AID 687035; in the data active means inhibition above about 37%). Conditions: Purified HCV NS3 helicase, Cy5-dT15 ssDNA binding fluorescence polarization; stronger effect = higher value; concentration not given here. A general note: In fluorescence polarisation assays a small probe gives low polarisation when free and higher when bound to something large.

Assay [9] is described as follows: compounds altering Cy5-DNA-NS3h complex signal – biochemical, LOPAC1280, artefact control for HCV NS3 helicase inhibitor project (AID 687037; call rule not given here). Conditions: Cy5-DNA-NS3h complex fluorescence interference counterscreen.
Assay [10] is described as follows: rescue of PC12 cells from polyQ htt toxicity – LDH release (AID 1610). To be noted: PC12 mutant huntingtin toxicity, final LDH at 4 uM, stronger effect = lower value. For orientation: Release of lactate dehydrogenase indicates damage to the cell membrane.

Values joined by “and” are separate entries in the source; they are usually repeats but may differ in a detail not shown here. Equal values may be shown once. Records with an inconclusive call do not appear. Active and inactive are the calls of the source. Unless noted, no stated cut-off is given here; in the data, active means parasite load remaining mostly below about 12% (no sharp cut-off); inactive means mostly above about 10%.

The term viability denotes a read-out of living cells in per cent, often relative to untreated cells. By inhibition is commonly meant the drop in the measured response relative to a control, in per cent.

For the molecule `Cc1c(C(=O)O)c(O)cc2c1C(=O)c1c(O)c([C@@H]3O[C@H](CO)[C@@H](O)[C@H](O)[C@H]3O)c(O)c(O)c1C2=O`, the nuclear beta-catenin stimulation was 0% (inactive) in assay [1] (at 10 µM) and 0.8% in [1] (stimulation, at 2 µM).

Turning to `C[C@@H]1CN(c2c(F)c(F)c3c(=O)c(C(=O)O)cn(C4CC4)c3c2F)C[C@H](C)N1`, the nuclear beta-catenin stimulation in assay [1] (at 10 µM) is -0.9% (inactive); in [1] (stimulation, at 2 µM), 1.1%.

Consider `C=C[C@@]1(C)CC(=O)[C@]2(O)[C@@]3(C)[C@@H](O)CCC(C)(C)[C@@H]3[C@H](O)[C@H](OC(C)=O)[C@@]2(C)O1`, for which the nuclear beta-catenin stimulation is 1.1% (inactive) in [1] (at 10 µM) and 0.6% in assay [1] (stimulation, at 2 µM).

For the molecule `C[C@@H]1CC[C@@]2(OC1)O[C@H]1C[C@H]3[C@@H]4CC[C@H]5C[C@@H](O)CC[C@]5(C)[C@H]4CC(=O)[C@]3(C)[C@H]1[C@@H]2C`, the nuclear beta-catenin stimulation is 6.5% (inactive) in assay [1] (at 10 µM) and 4.8% in assay [1] (stimulation, at 2 µM).

Consider `C=CCc1ccccc1OCC(O)CNC(C)C` (stereo unspecified), for which the glutamate uptake change in assay [2] is -6.27%. The inclusion score in [3] is 2. The molecule further returned an aggregation suppression score in assay [4] of 1.42. For the same molecule, in assay [5], the period change is 0.15 h (inactive). Further, the survival in assay [6] is 7.25 (inactive). In addition, in [7], the parasite load remaining was 48.8% (inactive) and 53.9% (inactive) and 74.6% (inactive); the viability is 101% and 91.5% and 140%. Further, the inhibition in [8] was -4% (inactive). In addition, the fluorescence ratio (interference) in [9] was 1 (inactive). The nuclear beta-catenin stimulation in [1] (at 10 µM) is 0.1% (inactive). Moreover, in assay [1] (stimulation, at 2 µM), the nuclear beta-catenin stimulation was -0.5%.

`C[C@H]1c2cccc(O)c2C(O)=C2C(=O)[C@]3(O)C(O)=C(C(N)=O)C(=O)[C@@H](N(C)C)[C@@H]3[C@@H](O)[C@@H]21` came in with a normalised LDH release in assay [10] of 0.903. Moreover, the glutamate uptake change in assay [2] was -7.42%. Moreover, the inclusion score in assay [3] is 0.5. This molecule had an aggregation suppression score in [4] of 0.446. In addition, the period change in [5] is -0.14 h (inactive). In addition, in [7], the parasite load remaining is 95% (inactive) and 57.5% (inactive) and 31.3% (inactive); the viability is 76.2% and 97.6% and 73.5%. Further, the inhibition in [8] was -1% (inactive). The fluorescence ratio (interference) in [9] is 1 (inactive). For the same molecule, in assay [1] (at 10 µM), the nuclear beta-catenin stimulation is -0.3% (inactive). Moreover, the nuclear beta-catenin stimulation in [1] (stimulation, at 2 µM) was determined as 3.8%.

On to `CCCCC(=O)O[C@]1(C(=O)CO)[C@@H](C)C[C@H]2[C@@H]3CCC4=CC(=O)C=C[C@]4(C)[C@@]3(F)[C@@H](O)C[C@@]21C`, for which the nuclear beta-catenin stimulation in assay [1] (at 10 µM) was 2.9% (inactive); in assay [1] (stimulation, at 2 µM), 5.5%.

Consider `O=NN(CCCl)C(=O)NCCCl`, for which, in assay [10], the normalised LDH release came out at 0.621. The glutamate uptake change in [2] came to 5.94%. This molecule yielded an aggregation suppression score in assay [4] of 0.185. For the same molecule, the period change in assay [5] was 0.115 h (inactive). Also, in assay [7], the parasite load remaining is 30.7% (inactive) and the viability amounted to 104%. Further, the inhibition in assay [8] was -4% (inactive). Further, the fluorescence ratio (interference) in assay [9] is 1 (inactive). The nuclear beta-catenin stimulation in [1] (at 10 µM) was 4.9% (inactive). The nuclear beta-catenin stimulation in assay [1] (stimulation, at 2 µM) is 1.3%.

Regarding `COCCCOc1cc(C[C@@H](C[C@H](N)[C@@H](O)C[C@H](C(=O)NCC(C)(C)C(N)=O)C(C)C)C(C)C)ccc1OC`, the nuclear beta-catenin stimulation was -0.6% (inactive) in assay [1] (at 10 µM) and 2.2% in assay [1] (stimulation, at 2 µM).

Molecule `CC(NCCC(c1ccccc1)c1ccccc1)c1ccccc1` (stereo unspecified) returned a normalised LDH release in assay [10] of 1.14. Besides, in assay [2], the glutamate uptake change was -8.71%. The aggregation suppression score in assay [4] is 1.16. For the same molecule, the survival in [6] is 3.08 (inactive). Also, the parasite load remaining in [7] was -2.42% (inactive) and 196% (inactive) and 56% (inactive). For the same molecule, the viability in assay [7] is 7.6% and 63.1% and 81.9%. The nuclear beta-catenin stimulation in [1] (at 10 µM) was 27.6% (inactive); in [1] (stimulation, at 2 µM) it was -0.2%.

For `Oc1c(Cl)cc(Cl)cc1Sc1cc(Cl)cc(Cl)c1O`, in assay [10], the normalised LDH release stood at 1.06. Also, the glutamate uptake change in assay [2] is -39%. Besides, the aggregation suppression score in [4] was determined as 0.0465. In [7], the parasite load remaining was 21.9% (inactive) and 0.17% (inactive); the viability was 65.4% and 70%. For the same molecule, the nuclear beta-catenin stimulation in assay [1] (at 10 µM) is 41.4% (active). Further, the nuclear beta-catenin stimulation in assay [1] (stimulation, at 2 µM) came out at 1.5%.

`CN(C)c1ccc(C(=C2C=CC(=[N+](C)C)C=C2)c2ccc(N(C)C)cc2)cc1`: in assay [10], the normalised LDH release was 0.824. Besides, the glutamate uptake change in assay [2] is -15.7%. For the same molecule, the aggregation suppression score in assay [4] is -1.97. Also, in [7], the parasite load remaining was -0.57% (inactive) and -0.18% (inactive); the viability is 16.5% and 0%. In addition, the nuclear beta-catenin stimulation in [1] (at 10 µM) was 1% (inactive). In addition, in [1] (stimulation, at 2 µM), the nuclear beta-catenin stimulation came out at 28.6%.

The record behind these values is PubChem BioAssay.
